Source: PubChem BioAssay
Sampled rows, rich in hits. Any-hit rate of the full collection: about 2.8%.
FGF22 binding: binders of human FGF22 protein, primary screen, FGF22 synaptogenesis inhibitor project, biophysical, thermal shift, single point; activity (Tm shift, normalised), % at 9.99 µM; 1.5% of 340,000 active; AID 651658, 2012; recombinant FGF22 thermal shift, SYPRO orange fluorescence; percent of sucrose octasulfate shift, DMSO zero; Fibroblast growth factor 22 (Homo sapiens), Q9HCT0;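 active means mean Tm shift, scaled 0 neutral to 100 positive control, at about 1.3% or above, every replicate too, limit read from the data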
SIRT5 inh: SIRT5 desuccinylase inhibitors, primary screen, biochemical, fluorescence imaging, single point, set 5. 1.1% of 330,000 active. Purified SirT5, succinyl-peptide AMC, trypsin-coupled fluorescence. AID 652115, 2013. inhibition, % at 15 µM; in the data active means inhibition above about 15%
PvdQ acylase: P. aeruginosa PvdQ acylase inhibitors, primary screen, biochemical, fluorescence, plate reader and imaging, single point | PvdQ acylase [Pseudomonas aeruginosa LESB58] | purified PvdQ acylase | inhibition, % at 10 µM | 0.063% of 340,000 active | AID 488965, 2010; in the data active means inhibition above about 30%, passing the limit was not always enough
PglD inh: C. jejuni PglD acetyltransferase inhibitors, primary screen, biochemical, DTNB colorimetric, single point. purified PglD enzyme, DTNB colorimetric CoA detection. inhibition, % at 12.5 µM. 0.098% of 360,000 active. AID 602405, 2012; in the data active means inhibition above about 16%, passing the limit was not always enough
CDK5 inh: inhibitors of human CDK5/p35 kinase, primary screen, biochemical, single concentration; 0.01% of 330,000 active; AID 488839, 2010; inhibition, % at 10 µM; Recombinant CDK5/p35, ADP-Glo luminescence, 60 min;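 active means highest replicate inhibition of at least 50% and at least 75% of replicates reaching 50%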
Target sequence (Q00535 whole entry, looked up): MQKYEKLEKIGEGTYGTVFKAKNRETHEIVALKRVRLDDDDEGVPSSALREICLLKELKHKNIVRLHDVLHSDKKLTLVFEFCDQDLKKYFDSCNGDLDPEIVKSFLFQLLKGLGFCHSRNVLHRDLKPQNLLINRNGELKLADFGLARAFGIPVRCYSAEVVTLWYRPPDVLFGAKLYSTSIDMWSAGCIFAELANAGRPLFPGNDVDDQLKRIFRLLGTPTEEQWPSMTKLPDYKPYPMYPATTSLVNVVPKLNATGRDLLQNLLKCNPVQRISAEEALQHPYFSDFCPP
Target sequence (Q15078 whole entry, looked up): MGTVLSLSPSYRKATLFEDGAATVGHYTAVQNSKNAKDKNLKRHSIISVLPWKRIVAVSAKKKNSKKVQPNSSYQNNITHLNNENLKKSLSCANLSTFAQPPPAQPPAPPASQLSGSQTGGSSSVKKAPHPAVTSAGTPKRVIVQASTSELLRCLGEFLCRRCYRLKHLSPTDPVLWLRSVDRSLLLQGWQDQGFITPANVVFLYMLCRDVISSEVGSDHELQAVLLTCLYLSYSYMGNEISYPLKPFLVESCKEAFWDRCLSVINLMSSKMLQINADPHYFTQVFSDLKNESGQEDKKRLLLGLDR
dFosB activator: activators of delta FosB homodimer, primary screen, biochemical, fluorescence polarization, TAMRA-CDK5 oligo, single point; Protein FosB (Mus musculus), P13346; purified delta FosB; percent of positive-control signal above neutral wells; activation, % at 25 µM; 0.99% of 340,000 active;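 active means mean activation above about 17%, with every replicate also reaching it, limit read from the data, passing the limit was not always enough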
Each line names hits and unclear results; the compound was inactive in the other large screens.

C[C@H](CO)N1C[C@H](C)[C@@H](CN(C)C(=O)Nc2cc(F)ccc2F)Oc2cc(C#CC3CCCC3)ccc2S1(=O)=O	none (no result: PvdQ acylase, CDK5 inh, dFosB activator)
O=C(NCc1ccc(F)cc1)C1CC(=O)N(C2CCCCC2)C1 (configuration not stated)	SIRT5 inh 31
Cc1ccnc(N2CCC(C(=O)NNC(=O)COc3cccc4ccccc34)CC2)n1	FGF22 binding 43 (no result: PglD inh)
CO[C@H]1CC[C@H]2CCN(C)C(=O)[C@@H](C)CN(C)C(=O)c3cc(C#N)ccc3OC[C@H]1O2	none (no result: PvdQ acylase, CDK5 inh, dFosB activator)
CCOC(=O)C(C#N)=C1CCN(Cc2ccccc2)CC1	none
O=C(Nc1ccccc1)N[C@@H]1CC[C@@H](CCn2cc(-c3ccccc3F)nn2)O[C@@H]1CO	none (no result: FGF22 binding, PvdQ acylase, PglD inh, CDK5 inh, dFosB activator)
C[C@@H](NC(=O)C[C@H]1C=C[C@H](NC(=O)C2CCOCC2)[C@@H](CO)O1)c1ccccc1	none (no result: PvdQ acylase, CDK5 inh, dFosB activator)
O=C(CCS(=O)(=O)Cc1ccccc1)NCCc1ccccc1	FGF22 binding 43.4 (no result: PglD inh)
C(=N\Nc1nc2ccccc2[nH]1)/c1ccc2c(c1)OCO2	none (no result: PglD inh)
C[C@H]1CCCCO[C@H](CN(C)Cc2ccc(Cl)c(Cl)c2)[C@@H](C)CN([C@@H](C)CO)C(=O)c2cc(NC(=O)CCC(F)(F)F)ccc2O1	SIRT5 inh 15 (no result: PvdQ acylase, CDK5 inh, dFosB activator)
Cc1cccc(C)c1NC(=O)CN(C)c1ccc(C(F)(F)F)cn1	FGF22 binding 43 (no result: PglD inh)
N=c1n(Cc2ccccc2)c2ccccc2n1CC(O)COc1ccc(Cl)cc1Cl (configuration not stated)	dFosB activator 30 (no result: PglD inh)
Cc1ccccc1-c1ccc2c(c1)O[C@@H](CN(C)Cc1ccc(C(=O)O)cc1)[C@@H](C)CN([C@@H](C)CO)S2(=O)=O	none (no result: PvdQ acylase, CDK5 inh, dFosB activator)
CCCN1C[C@H](C)[C@@H](OC)CN(C)C(=O)c2ccc(NC(=O)Nc3ccccc3F)cc2OC[C@H]1C	none (no result: PvdQ acylase, CDK5 inh, dFosB activator)
O=C(Nc1ccccc1)N1CC(=O)N2[C@H](CO)[C@@H](c3ccc(C#CC4CC4)cc3)[C@@H]2C1	none (no result: FGF22 binding, PvdQ acylase, PglD inh, CDK5 inh, dFosB activator)
COc1ccc(OC)c(-n2c(Cn3c(-c4ccccn4)nc4ccccc43)n[nH]c2=S)c1	FGF22 binding 44
O=C(Nc1ccccc1Cl)N1[C@@H]2CNc3ccccc3[C@@H]2[C@@H]1CO	none (no result: SIRT5 inh, PvdQ acylase, CDK5 inh, dFosB activator)
CCOC(=O)c1ccc(S(=O)(=O)NC2CCC(C)CC2)cc1 (configuration not stated)	SIRT5 inh 21.1
CN(C)CCOc1ccc(-c2c(-c3ccsc3)sc3ccccc23)cc1	dFosB activator inconclusive
O=C(C[C@@H]1CC[C@H]2[C@@H](COC[C@H](O)CN2S(=O)(=O)c2cccc(Cl)c2)O1)Nc1ccc(-c2ccccc2)cc1	FGF22 binding 2.7 (no result: PvdQ acylase, CDK5 inh, dFosB activator)
CC(C)NC(=O)Nc1ccc2c(c1)CC(=O)N([C@@H](C)CO)C[C@@H](C)[C@@H](CN(C)S(=O)(=O)c1cccs1)O2	none (no result: PvdQ acylase, CDK5 inh, dFosB activator)
CCN(C(=O)CN1C(=O)S/C(=C\c2cccc(OC)c2)C1=O)C1CCS(=O)(=O)C1 (configuration not stated)	SIRT5 inh 16
O=C(C[C@H]1CC[C@H](NC(=O)NC2CCCCC2)[C@H](CO)O1)NCc1ccccc1	none (no result: PvdQ acylase, CDK5 inh, dFosB activator)
CC(=O)Nc1ccc(S(=O)(=O)Nc2ccc(-n3cnnn3)cc2)cc1	SIRT5 inh 23
O=C(Nc1nc(-c2ccc(Cl)cc2)cs1)c1cccnc1	dFosB activator inconclusive (no result: FGF22 binding, SIRT5 inh)
O=[N+]([O-])c1ccc(-c2cnc3ccccc3n2)cc1	none
CCC(=O)N1CCc2cc(Br)cc(S(=O)(=O)N3CCCC(C(=O)NC(C)(C)C)C3)c21 (configuration not stated)	FGF22 binding 43
CC(C)C#Cc1ccc([C@@H]2[C@H](CO)N3C(=O)CN(C(=O)NC4CCCC4)C[C@@H]23)cc1	SIRT5 inh 25 (no result: PvdQ acylase, PglD inh, CDK5 inh, dFosB activator)
O=C(O)C1Nc2c(O)cc(Cl)c([N+](=O)[O-])c2C2C=CCC12 (configuration not stated)	FGF22 binding 2.7 (no result: SIRT5 inh, PglD inh)
C#CCSc1cc(C(F)(F)F)nc(-c2ccccn2)n1	SIRT5 inh 20.2 (no result: PglD inh)
Cc1ccc(C(=O)Nc2c(C)n(C)n(-c3ccccc3)c2=O)cc1	FGF22 binding 44 (no result: PglD inh)
O=C1N(c2ccccc2)C[C@@H]2C[C@@H](c3cc4ccccc4o3)N3CCC[C@@]123	PvdQ acylase 41.9 (no result: PglD inh)
COc1ccccc1CNC(=O)C[C@H]1CC[C@H]2[C@@H](COC[C@@H](O)CN2C(=O)Nc2ccc(C(F)(F)F)cc2)O1	none (no result: PvdQ acylase, CDK5 inh, dFosB activator)
Cc1nc(S(=O)(=O)N(C)Cc2ccccc2)c(C#N)c(C)c1Cl	SIRT5 inh 17 (no result: FGF22 binding)
N#CCCN(C(=O)CN1c2cccc3cccc(c23)S1(=O)=O)c1ccccc1	FGF22 binding 43.4 (no result: SIRT5 inh)
Cc1ccc(S(=O)(=O)Nc2cccc3c2O[C@@H](CN(C)CC2CCCCC2)[C@@H](C)CN([C@@H](C)CO)C3=O)cc1	none (no result: PvdQ acylase, CDK5 inh, dFosB activator)
Cc1cc(/C=C2/SC(=S)N(c3cccc(Cl)c3)C2=O)c(C)n1-c1cccnc1	none (no result: FGF22 binding, SIRT5 inh)
COc1ccc(C)cc1S(=O)(=O)N(C)CC(=O)N1CCC(C(N)=O)CC1	FGF22 binding 43
Cc1noc(NS(=O)(=O)c2ccc(NC(=O)c3cnc4scc(C)n4c3=O)cc2)c1C	SIRT5 inh 15.5
CCOc1ccc(CCNC(=O)c2nnn(CC(=O)Nc3ccc(OC)c(OC)c3)c2N)cc1OCC	none (no result: PglD inh)
CC(=O)c1cc(-c2ccccc2)n(CC(=O)Nc2cc(C)cc(C)c2)c1C	dFosB activator 33 (no result: FGF22 binding, SIRT5 inh)
C/C=C/c1ccc2c(c1)O[C@@H](CN(C)Cc1ccc(F)cc1)[C@H](C)CN([C@H](C)CO)S2(=O)=O	SIRT5 inh 16.3 (no result: PvdQ acylase, CDK5 inh, dFosB activator)
O=C(O)CC1=C(O)C(=O)N(c2ccccc2)C1c1ccc(Cl)cc1 (configuration not stated)	none (no result: FGF22 binding, SIRT5 inh)
O=c1nc(N2CCOCC2)nc(N/N=C/c2ccc3c(c2)OCO3)[nH]1	FGF22 binding 44 (no result: PglD inh)
C[C@H](CO)N1C[C@H](C)[C@H](CN(C)S(C)(=O)=O)Oc2c(NC(=O)NC3CCCCC3)cccc2C1=O	none (no result: PvdQ acylase, CDK5 inh, dFosB activator)
NC(=O)c1cc(C(=O)c2ccc(Cl)cc2Cl)c[nH]1	FGF22 binding 44 (no result: PglD inh)
CCOC(=O)C1CCN(C(=O)CN(C)S(=O)(=O)c2cc(C)ccc2OC)CC1	none (no result: FGF22 binding, SIRT5 inh)
O=C(c1ccco1)N1CCN(Cc2cc(=O)c(OCc3ccccc3)co2)CC1	none
C[C@H](CO)N1C[C@H](C)[C@@H](CN(C)Cc2cccnc2)Oc2cc(C#CC3CCCC3)ccc2S1(=O)=O	SIRT5 inh 15 (no result: PvdQ acylase, CDK5 inh, dFosB activator)
COc1ccc(C(=O)N2CCN(C(=O)c3cc(OC)c(OC)c(OC)c3)CC2)cc1	none (no result: FGF22 binding, SIRT5 inh)
